In PubChem BioAssay (NCATS) one finds Potency, activity change, negative = inhibition and activity, negative = inhibition data, which are given here for 16 compounds.

Unmarked numbers belong to inactive results. Inconclusive results are not listed. The source made the active and inactive calls. Unless noted, calls come from the whole dose curve; as a rule, active = well fitted curve in either direction with a large enough effect (not every such curve was filed as active); inconclusive = small, poorly fitted or top-dose-only effect, or another doubt; inactive = flat fitted curve, though single readings scatter. A value given as a limit tells only on which side of the number the result lay.

Assay [1] deals with Lysosomal acid glucosylceramidase (Homo sapiens) (UniProt P04062). As to the kind of experiment: Glucocerebrosidase-p2 (AID 348; in the data active = potency below about 10 µM; note: potency is the fitted concentration of half-maximal effect). The following applies: purified GBA, blue fluorogenic substrate, 40 min. Put shortly:
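Normal human glucocerebrosidase (0.2 nM) with blue fluorogenic substrate (80 uM final) in citrate/phosphate pH 5.9 with 10mM sodium taurocholate, 0.01% tween-20; 40 min RT, NaOH/glycine stop; fluorescence Ex 365/Em 440; AC50 from a titration from 0.6 nM upwards.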

Assay [2] is described as follows: AP1 Signaling Pathway (AID 357).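 Note: ME-180 reporter cells stimulated with EGF at its EC50 level; % is set by controls: 0 for no effect and ±100 for the full control effect.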 Conditions: ME-180 AP-1-bla reporter, EGF-induced, beta-lactamase ratio, 5 h; at 7.69 µM (top of the series) unless noted. The method, boiled down:
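Titration-series screen for positive or negative modulators of EC50 EGF-induced signaling in ME-180 cells carrying an AP-1-driven beta-lactamase reporter. After 5 hours at 37 degrees Celsius, CCF4 460nm/530nm emission ratio gave %Activity; AC50 values derived.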

Assay [3] addresses Cytochrome P450 1A2 (Homo sapiens) (UniProt P05177). The experiment in a line: p450-cyp1a2 (AID 410; calls by dose curve; note: potency is the fitted concentration of half-maximal effect). Conditions: recombinant CYP1A2, luciferin-ME demethylation, luminescence; series mostly up to 11.4 µM. The method, boiled down: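 Luminescent demethylation readout: Luciferin-ME (100uM, equal to Km) turned over by 20nM CYP1A2 for 60 min at room temperature after NADPH regeneration addition, following 10 min compound preincubation. Normalization used 57 uM furafylline as full inhibition.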

A short description of assay [4]: NFAT Signaling Pathway (AID 444).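 Note: carbachol stimulus at about its EC50 of 1 µM final; % is set by controls: 0 for no effect and ±100 for the full control effect.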 The following applies: Jurkat NFAT-bla M1, carbachol, beta-lactamase ratio, 5 h; at 7.69 µM (top of the series) unless noted. Put shortly: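 Jurkat cells with NFAT-driven β-lactamase reporter and co-expressed M1 receptor, stimulated with carbachol (final 1 uM, ~EC50), compound titration, 5 h at 37 °C. CCF4 loaded 1 h at RT; 460/530 nm ratio gave %activity and AC50.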

Assay [5] is described as follows: Stat Signaling Pathway (AID 446).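 Note: ME-180 cervical cancer cells given 40 pM IL-6 alongside compound; SIE-controlled beta-lactamase reporter measured as 460/530 nm FRET emission ratio; % is set by controls: 0 for no effect and ±100 for the full control effect.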 The following applies: ME-180 (cervical carcinoma) SIE beta-lactamase reporter, IL-6 stimulated, 5 h; at 7.69 µM (top of the series) unless noted. The method, boiled down: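 Normalization used AC90 stimulation (300 pM IL-6) and AC90 inhibition (125 nM pan-JAK inhibitor at 40 pM IL-6). The underlying signal is SIE-driven beta-lactamase in ME-180 cells after 5 h IL-6 exposure with compound.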

The target of assay [6] is Glucocorticoid receptor (Homo sapiens) (UniProt P04150). The experiment in a line: GR-GFP Redistribution (AID 450;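 active = compounds whose dose series gives a full or clear partial fitted curve of increased nuclear translocation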; note: potency is the fitted concentration of half-maximal effect). Conditions: U2OS GR-GFP nuclear translocation, laser cytometry, 2 h.
Sequence of Glucocorticoid receptor (Homo sapiens) (P04150 whole entry, looked up, the tested form may be a part): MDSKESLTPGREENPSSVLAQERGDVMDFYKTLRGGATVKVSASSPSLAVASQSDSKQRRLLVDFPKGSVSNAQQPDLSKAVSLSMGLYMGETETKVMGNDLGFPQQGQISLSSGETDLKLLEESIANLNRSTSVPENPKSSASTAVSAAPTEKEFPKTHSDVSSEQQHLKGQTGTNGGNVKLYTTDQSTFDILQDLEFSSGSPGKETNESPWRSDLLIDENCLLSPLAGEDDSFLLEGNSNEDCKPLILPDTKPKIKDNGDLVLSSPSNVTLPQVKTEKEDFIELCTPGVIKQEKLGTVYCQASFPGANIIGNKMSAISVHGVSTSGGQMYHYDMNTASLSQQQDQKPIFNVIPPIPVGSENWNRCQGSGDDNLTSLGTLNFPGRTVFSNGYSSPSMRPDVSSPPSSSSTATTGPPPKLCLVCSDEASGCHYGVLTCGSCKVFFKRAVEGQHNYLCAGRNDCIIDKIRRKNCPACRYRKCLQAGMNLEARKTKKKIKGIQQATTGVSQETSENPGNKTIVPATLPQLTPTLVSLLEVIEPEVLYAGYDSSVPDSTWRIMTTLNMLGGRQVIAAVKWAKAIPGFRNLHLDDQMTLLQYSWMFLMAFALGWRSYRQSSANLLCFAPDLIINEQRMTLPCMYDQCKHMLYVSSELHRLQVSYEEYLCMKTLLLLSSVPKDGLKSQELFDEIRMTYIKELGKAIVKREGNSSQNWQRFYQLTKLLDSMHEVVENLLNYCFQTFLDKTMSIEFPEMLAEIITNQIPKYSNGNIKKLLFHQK
The target is the same in assay [7]. As to the kind of experiment: GR-EFC Redistribution (AID 451; calls by dose curve; note: potency is the fitted concentration of half-maximal effect). The following applies: CHO-K1 GR-EFC translocation, beta-gal luminescence, 2 h. The method, boiled down: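 CHO-K1 cells expressing nuclear EA and GR-ED fragments of b-gal; compounds titrated up to 46 uM final, 2 h at 37 C. GR nuclear translocation read as complemented b-gal luminescence after 1 h RT detection.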

Assay [8] concerns the target Mitogen-activated protein kinase 10 (Mus musculus) (UniProt Q61831). As to the kind of experiment: JNK3 AlphaScreen Assay (AID 530).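 Note: kinase came from lysate of stimulated human HepG2 cells; signal reports phosphorylation of biotinylated GST-cJun 1-79 at Ser73 with 10 µM ATP; % is set by controls: 0 for no effect and ±100 for the full control effect.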 The following applies: JNK3 lysate, c-Jun phosphorylation; series mostly up to 11.4 µM. The method, boiled down:
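Activity was read by AlphaScreen after JNK3-containing HepG2 lysate (cytokine pre-activated) phosphorylated biotinylated GST-cJun with 10 uM ATP at room temperature. Phospho-Ser73 cJun antibody with Protein-A acceptor beads provided detection.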
For orientation: Alpha assays give light when donor and acceptor beads are brought close together.

Assay [9] deals with 3',5'-cyclic-AMP phosphodiesterase 4B (Homo sapiens) (UniProt Q07343). As to the kind of experiment: qHTS Assay for Inhibitors of PDE-IV (AID 607; active = well fitted activation curve with a large enough effect in the main read-out, with a control signal flat, not every such curve was filed as active; note: % of control where 0% means no effect). Conditions: HEK293 ACTOne CNG channel cells, membrane potential fluorescence; series mostly up to 22.9 µM. The method, boiled down: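 HEK293 ACTOne cells with CNG channel (1000/well), endogenous PDE4; membrane potential dye, compounds up to 22.9 uM final. Fluorescence Ex 535/Em 590; RO 20-1724 (100 uM final) as reference.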
Sequence of 3',5'-cyclic-AMP phosphodiesterase 4B (Homo sapiens) (Q07343 whole entry, looked up): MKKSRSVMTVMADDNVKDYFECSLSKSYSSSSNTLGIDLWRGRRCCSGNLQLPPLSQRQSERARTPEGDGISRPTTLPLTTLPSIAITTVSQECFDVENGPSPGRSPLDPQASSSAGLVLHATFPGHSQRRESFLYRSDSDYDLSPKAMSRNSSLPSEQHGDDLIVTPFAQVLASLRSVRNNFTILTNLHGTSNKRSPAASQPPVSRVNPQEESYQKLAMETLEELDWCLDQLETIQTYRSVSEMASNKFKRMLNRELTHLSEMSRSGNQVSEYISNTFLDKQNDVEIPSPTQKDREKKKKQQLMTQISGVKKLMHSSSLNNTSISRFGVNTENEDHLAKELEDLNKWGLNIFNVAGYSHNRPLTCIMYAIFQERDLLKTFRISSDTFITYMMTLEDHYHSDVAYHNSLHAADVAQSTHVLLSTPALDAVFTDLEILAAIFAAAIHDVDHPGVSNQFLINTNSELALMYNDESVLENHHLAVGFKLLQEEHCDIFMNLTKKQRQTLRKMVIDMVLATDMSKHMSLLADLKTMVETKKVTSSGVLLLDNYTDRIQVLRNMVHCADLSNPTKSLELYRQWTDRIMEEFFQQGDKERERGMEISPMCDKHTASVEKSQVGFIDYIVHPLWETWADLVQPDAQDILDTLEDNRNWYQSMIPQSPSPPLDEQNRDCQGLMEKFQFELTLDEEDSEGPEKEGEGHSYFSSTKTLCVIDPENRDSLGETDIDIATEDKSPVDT
For orientation: Quantitative high-throughput screening tests each substance at several concentrations.

Sequence of Cytochrome P450 1A2 (Homo sapiens) (P05177 whole entry, looked up): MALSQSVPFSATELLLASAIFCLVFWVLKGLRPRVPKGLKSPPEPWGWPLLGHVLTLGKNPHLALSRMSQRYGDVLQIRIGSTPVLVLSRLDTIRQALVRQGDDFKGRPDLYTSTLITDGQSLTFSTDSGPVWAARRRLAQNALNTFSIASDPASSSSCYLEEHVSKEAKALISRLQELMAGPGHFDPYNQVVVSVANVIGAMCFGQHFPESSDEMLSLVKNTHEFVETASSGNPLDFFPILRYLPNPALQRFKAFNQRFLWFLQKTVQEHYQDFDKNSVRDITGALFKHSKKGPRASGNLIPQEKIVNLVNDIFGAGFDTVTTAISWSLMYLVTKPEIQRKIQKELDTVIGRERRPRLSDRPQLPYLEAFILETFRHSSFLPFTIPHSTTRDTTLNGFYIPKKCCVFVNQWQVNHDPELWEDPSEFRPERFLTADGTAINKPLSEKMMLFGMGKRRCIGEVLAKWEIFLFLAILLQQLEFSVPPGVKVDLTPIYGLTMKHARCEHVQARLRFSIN
Sequence of Lysosomal acid glucosylceramidase (Homo sapiens) (P04062 whole entry, looked up): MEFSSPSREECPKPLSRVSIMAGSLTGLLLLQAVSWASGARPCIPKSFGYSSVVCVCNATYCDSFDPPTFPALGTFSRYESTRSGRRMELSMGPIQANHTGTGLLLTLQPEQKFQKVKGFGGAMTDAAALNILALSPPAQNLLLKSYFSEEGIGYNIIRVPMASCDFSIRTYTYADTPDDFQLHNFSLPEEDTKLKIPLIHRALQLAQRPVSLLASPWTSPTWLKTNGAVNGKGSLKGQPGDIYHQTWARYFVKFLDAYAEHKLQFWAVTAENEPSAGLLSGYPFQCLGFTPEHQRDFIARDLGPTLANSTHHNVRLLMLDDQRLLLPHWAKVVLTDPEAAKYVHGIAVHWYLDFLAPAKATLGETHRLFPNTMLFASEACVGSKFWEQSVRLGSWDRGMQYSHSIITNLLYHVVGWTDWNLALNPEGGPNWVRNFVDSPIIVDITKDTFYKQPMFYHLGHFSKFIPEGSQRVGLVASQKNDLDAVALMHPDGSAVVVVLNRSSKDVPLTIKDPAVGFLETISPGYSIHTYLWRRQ

For `CC(C)=C[C@H]1[C@@H](COC(=O)c2ccccc2Cl)C1(C)C`, the Potency in [1] was > 11.4 µM; in assay [3], 3.98 µM (active); in assay [6], > 46 µM; in [7] it was > 9.22 µM. The activity change, negative = inhibition in [2] is 8.2%; in [4] it was 12.7%. In addition, the activity, negative = inhibition in assay [5] is -1.06%. Further, the Potency result in assay [8] and in assay [9] was “inactive” each time.

Turning to `O=C(O)c1ccccc1NCn1c(=S)sc2ccccc21`, the Potency was > 11.4 µM in assay [1], 0.501 µM (active) in assay [3], > 46 µM in [6] and > 9.22 µM in assay [7]. Moreover, the activity change, negative = inhibition was 5.4% in [2] and 7.61% in [4]. Moreover, in assay [5], the activity, negative = inhibition was -1.41%. Also, the Potency entry in assay [8] and in [9] was “inactive” in each case.

As for `O=C(Nc1ccc2oc(=O)c(C(=O)O)cc2c1)Oc1ccccc1`, the Potency in assay [1] was > 11.4 µM; in [6], > 46 µM; in assay [7], > 9.22 µM. The activity change, negative = inhibition in assay [2] was -4.82%; in assay [3] it was -15.3% [at 2.29 µM]; in assay [4], 9.87%. Besides, the activity, negative = inhibition in assay [5] is 1.95%. Also, the Potency entry in [8] and in assay [9] was “inactive” each time.

With `O=NN(Cc1ccc(Cl)cc1)[C@@H](C(=O)O)c1ccccc1`, the Potency was > 11.4 µM in assay [1], 5.01 µM (active) in [3], > 46 µM in [6] and > 9.22 µM in assay [7]. Besides, the activity change, negative = inhibition in [2] is 15.1%; in [4], -4.59%. The activity, negative = inhibition in assay [5] was 0.591%. Also, the Potency entry in assay [8] and in assay [9] was “inactive” in each case.

With `Cc1cc2nc([C@H](C)C(=O)c3ccc(Cl)cc3)c(=O)[nH]c2cc1C`, the Potency is > 11.4 µM in [1], 0.501 µM (active) in [3], > 46 µM in assay [6] and > 9.22 µM in assay [7]. Moreover, the activity change, negative = inhibition was -1.07% in assay [2] and -5.22% in assay [4]. Further, the activity, negative = inhibition in [5] is -18.7%. Moreover, the Potency result in assay [8] and in [9] was “inactive” throughout.

In the case of `O=C(O)c1ccc([N+]2=Cn3c(nc4ccccc43)C2)cc1`, the Potency in assay [1] was > 11.4 µM; in [3] it was 5.01 µM (active); in [6], > 46 µM; in [7] it was > 9.22 µM. Moreover, the figures for the activity change, negative = inhibition in assay [2] and in [4] were -0.795% and 9.31%, respectively. The activity, negative = inhibition in [5] was 0.556%. Also, the Potency result in assay [8] and in [9] was “inactive” each time.

`Clc1ccc2c(NCCNc3ccnc4cc(Cl)ccc34)ccnc2c1`: the Potency in assay [1] is > 11.4 µM; in assay [3] it was 5.01 µM (active); in assay [6], > 46 µM; in assay [7] it was > 9.22 µM. For the same compound, the activity change, negative = inhibition in assay [2] is -4.82%; in assay [4] it was 4.01%. Besides, the activity, negative = inhibition in assay [5] is 9.24%. The Potency entry in assay [8] and in assay [9] was “inactive” each time.

As for `NCS(=O)(=O)O`, the Potency in assay [1] was > 11.4 µM; in [6] it was > 46 µM; in assay [7], > 9.22 µM. Besides, the figures for the activity change, negative = inhibition in [2], in assay [3] and in assay [4] were -4.59%, -5.6% [at 2.29 µM] and 2.65%, respectively. Also, the activity, negative = inhibition in assay [5] is -0.0948%. Besides, the Potency result in assay [8] and in [9] was “inactive” throughout.

`CC[C@H](CN(C)C)C(=O)c1ccco1`: the Potency in assay [1] was > 11.4 µM; in assay [6], > 46 µM; in assay [7], > 9.22 µM. The activity change, negative = inhibition in assay [2] is 3.81%; in [4], -14.2%. Besides, the Potency entry in [3], in assay [8] and in assay [9] was “inactive” throughout. Further, the activity, negative = inhibition in assay [5] was -1.8%.

On to `C[C@H]1[C@H](C)OC(=O)C[C@H](O)C[C@H](O)C[C@H](O)CC[C@H](O)[C@H](O)CC(=O)C[C@H](O)[C@H](C(=O)O)[C@H](O)C[C@H](O[C@@H]2O[C@@H](C)[C@H](O)[C@@H](N)[C@@H]2O)C=CC=CC=CC=CCCC=CC=C[C@@](C)(O)[C@H]1O`, for which the Potency in assay [1] is > 11.4 µM; in assay [6], > 46 µM; in assay [7], > 9.22 µM. Further, the activity change, negative = inhibition in assay [2] was 4.16%; in assay [4], 2.48%. The Potency entry in assay [3], in [8] and in assay [9] was “inactive” each time. In addition, in assay [5], the activity, negative = inhibition was -6.26%.

For `c1ccc(CCCNc2nnnc3ccccc23)cc1`, the Potency in assay [1] is > 11.4 µM; in [3] it was 3.98 µM (active); in assay [6], > 46 µM; in assay [7] it was > 9.22 µM. Also, the activity change, negative = inhibition in assay [2] was -4.34%; in assay [4], -23%. In addition, the activity, negative = inhibition in [5] is -4.36%. Further, the Potency result in assay [8] and in [9] was “inactive” in each case.

As to `c1ccc2c(CC3NCCN3)cccc2c1`, the Potency in assay [1] was > 11.4 µM; in assay [6], > 46 µM; in assay [7] it was > 9.22 µM. For the same compound, the activity change, negative = inhibition in assay [2] is 7.37%; in [4], -8.06%. Further, the Potency result in assay [3], in assay [8] and in assay [9] was “inactive” each time. Moreover, the activity, negative = inhibition in assay [5] is 1.71%.

With `CN(CC(=O)O)Cc1c(O)c(Cl)cc(Cl)c1Cl`, the values for the Potency in assay [1], in [6] and in assay [7] were > 11.4 µM, > 46 µM and > 9.22 µM, respectively. Also, the activity change, negative = inhibition in assay [2] was -1.4%; in [3], -1% [at 2.29 µM]; in assay [4], 11.2%. In addition, the activity, negative = inhibition in assay [5] is 4.84%. Moreover, the Potency entry in assay [8] and in [9] was “inactive” throughout.

For `CC(C)C(=O)Cc1ccc2ccccc2n1`, the Potency was > 11.4 µM in assay [1], 3.16 µM (active) in assay [3], > 46 µM in assay [6] and > 9.22 µM in assay [7]. For the same compound, the figures for the activity change, negative = inhibition in assay [2] and in assay [4] were -4.8% and 12.2%, respectively. Also, in [5], the activity, negative = inhibition is 3.27%. The Potency result in assay [8] and in [9] was “inactive” throughout.

With `O=C(O)Cc1cccnc1`, the Potency was > 11.4 µM in assay [1], > 46 µM in assay [6] and > 9.22 µM in assay [7]. Also, the activity change, negative = inhibition in assay [2] is 8.81%; in assay [4], 15.8%. For the same compound, the Potency entry in assay [3], in assay [8] and in [9] was “inactive” in each case. Besides, the activity, negative = inhibition in assay [5] is 3.03%.

With `S=C(S)NCCN1CCNCC1`, the Potency was > 11.4 µM in assay [1], > 46 µM in assay [6] and > 9.22 µM in [7]. Besides, the activity change, negative = inhibition is -1.68% in assay [2] and -3.23% in [4]. For the same compound, the Potency entry in assay [3], in assay [8] and in assay [9] was “inactive” in each case. Also, in assay [5], the activity, negative = inhibition was -9.45%.
